# This is part of a sample that, as a whole, favours compounds with a hit. Of some 83,000 tested, about 20% had one in any assay.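 Values shown are percent growth following 48 h exposure of cells in 96-well plates to a single concentration of compound; below 10 was considered active.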 Values without a mark were called inactive. The source made the active and inactive calls.
# What was measured:
# Assay in all cases: NCI-60 one-dose screen, 48 h (100 = growth as untreated, 0 = no growth, -100 = all killed)
# Settings in all cases: 10 µM unless noted
# NCI-H23 lung = system: NCI-H23 lung
# NCI-H226 lung = system: NCI-H226 lung
# NCI-H322M lung = system: NCI-H322M lung
# HOP-62 NSCLC = system: HOP-62 NSCLC
# NCI-H460 lung = system: NCI-H460 lung
# HOP-92 NSCLC = system: HOP-92 NSCLC
# NCI-H522 lung = system: NCI-H522 lung
# A549/ATCC NSCLC = system: A549/ATCC NSCLC
# 786-0 renal = system: 786-0 renal
# COLO 205 colon = system: COLO 205 colon
SMILES,growth (NCI-H23 lung),growth (NCI-H226 lung),growth (NCI-H322M lung),growth (HOP-62 NSCLC),growth (NCI-H460 lung),growth (HOP-92 NSCLC),growth (NCI-H522 lung),growth (A549/ATCC NSCLC),growth (786-0 renal),growth (COLO 205 colon)
Clc1cccc(Nc2ncnc3ccc(-c4cnc5[nH]ccc5c4)cc23)c1,84.4%,80%,18.7%,86.9%,78.3%,94.5%,33.9%,50.1%,-19.6% (active),83.4%
Cc1ccc(-c2nc([P+](c3ccccc3)(c3ccccc3)c3ccccc3)c(S(=O)(=O)c3ccc(C)cc3)o2)cc1,15%,46.9%,57.2%,17.7%,4.75% (active),-7.71% (active),4.04% (active),27.5%,-18.7% (active),-38.1% (active)
COc1ccc(/C=N/NC(=O)c2ccc(-n3cc(-c4ccccc4)nn3)cc2)cc1OC,95.2%,92.7%,105%,101%,111%,94.9%,99.6%,104%,98.1%,91.7%
CCN(CC)S(=O)(=O)c1ccc(S(=O)(=O)N2CCC[C@@H](C(=O)N3CCN(c4nc(C(C)C)no4)CC3)C2)cc1,50%,82.1%,88.7%,66.8%,70.8%,77.1%,60.2%,67.1%,89.6%,102%
COC1/C=C/OC2(C)Oc3c(C)c(O)c4c(O)c(c(/C=N/Nc5ccc([N+](=O)[O-])cc5[N+](=O)[O-])c(O)c4c3C2=O)NC(=O)C(C)=C/C=C/C(C)C(O)C(C)C(O)C(C)C(OC(C)=O)C1C (stereo not given),4.25% (active),-57.2% (active),93.9%,42.2%,59.5%,-60.8% (active),-42.5% (active),82.9%,24.4%,24.9%
Cc1ccc(-c2nc(N3CCCNCC3)c3oc(-c4ccccc4)nc3n2)cc1,9.93% (active),93.1%,-70.4% (active),-55.3% (active),-67.9% (active),-27.1% (active),-74.6% (active),-87.8% (active),-89.8% (active),-80.9% (active)
CN1C(=O)/C(=C\c2nc([P+](c3ccccc3)(c3ccccc3)c3ccccc3)c(N3CCOCC3)o2)SC1=S,81.6%,106%,91.2%,97.9%,97.6%,-33.6% (active),93.6%,86.1%,97.5%,88.1%
O=C(c1ccccc1)c1ccc(C2CCCCC2)cc1,95%,92.4%,99.7%,98.5%,97%,76.2%,88.9%,98%,90.1%,101%
COc1cc(-c2csc(NC(=O)c3ccc(N4CCOCC4)c(C(F)(F)F)c3)n2)cc(OC)c1OC,15.7%,41.6%,70.3%,34.2%,46.2%,57.6%,14.3%,31.9%,37%,18.9%
O=C(CSc1oc(-c2ccccc2)nc1S(=O)(=O)c1ccccc1)Nc1ccc(F)cc1,78.6%,87%,76.9%,86.1%,93.5%,2.48% (active),72.2%,76.9%,59.1%,101%
COC12C=C/C(=C(/C(=O)OCc3ccncc3)C(=O)CCCCCCCCC3(OC)C=C/C(=C(/C(=O)OCc4ccncc4)C(=O)CCCCCCCC1)O3)O2,-61.1% (active),-64.7% (active),-63.2% (active),16.7%,1.88% (active),-48.9% (active),-41% (active),9.15% (active),-50.9% (active),-25% (active)
N#Cc1ccc(O)c(C2=NCC(c3cccc(Oc4ccccc4)c3)O2)c1 (stereo not given),41.1%,45.2%,41.7%,2.94% (active),4.55% (active),36.8%,-11.9% (active),-0.648% (active),26.4%,14.7%
C#CCOc1cccc(Nc2ncnc3cc(NC(=O)C=C)ccc23)c1,30.3%,62.3%,50.3%,40.4%,16.1%,12.3%,-17.5% (active),29.7%,7.49% (active),17.3%
CCCOC(=O)Nc1nc2ccc(SCC(C)C)cc2s1,46.4%,52.4%,44.1%,40.7%,29.1%,48.4%,24.1%,34.3%,40.4%,11.6%
COC(=O)c1cc(N=C2NC(=O)/C(=C/C=C/c3ccccc3)S2)ccc1O,37.2%,37.5%,47.2%,44.5%,12.1%,34.3%,19.4%,30.8%,20.4%,9.95% (active)
Cn1ccc(=O)c(C(=O)Nc2nsc3ccc([N+](=O)[O-])cc23)c1,91.3%,76.7%,45.2%,96.4%,48.2%,41.2%,53.3%,74.9%,56.2%,76.9%
COC(=O)C1Cc2ccccc2CN1C(=O)c1ccc2c(c1)Cc1ccccc1-2 (stereo not given),35.9% [50 µM],45.3% [50 µM],68.2% [50 µM],76.6% [50 µM],34.4% [50 µM],48.5% [50 µM],18.5% [50 µM],27.3% [50 µM],54% [50 µM],32.2% [50 µM]
Nc1[nH]n2cc(-c3ccccc3)nc2c1N=Nc1ccc(S(N)(=O)=O)cc1,45.7%,52.7%,36.6%,42.5%,20.1%,25.7%,30.5%,32.8%,28.4%,45.1%
C=C1C(=O)O[C@H]2[C@H]1CC/C(COC(=O)/C=C\C(=O)NCc1ccc(Cn3c(=O)sn(CCI)c3=O)cc1)=C\CC[C@@]1(C)O[C@@H]21,84.1%,83%,86.6%,130%,91.9%,46%,-84% (active),98.1%,37.4%,-32.8% (active)
CCOC(=O)C1=C(c2ccccc2)N=C2SC=C(c3ccc(Cl)cc3)N2C1c1ccc(Br)cc1 (stereo not given),69.8%,76.6%,90.9%,90.7%,85%,56.1%,69.3%,84.5%,80.6%,83.1%
COC(=O)c1c(C)c2n(c1C)C(=O)C(c1ccccc1)=C2,68.9%,61.8%,94.5%,72.7%,89.5%,65.8%,61.9%,39.6%,94.3%,79.3%
COc1ccc(Nc2ncc(Br)c(NCCCNC(=O)C3CCCC3)n2)cc1,30.3%,28.5%,58.5%,22.4%,23.6%,26%,65.7%,38.9%,36.3%,21.6%
O=C(COc1ccc(-c2nc3cc(Cl)c(Cl)cc3[nH]2)cc1)N=Nc1c(O)[nH]c2ccc(Cl)cc12,70.1%,80.8%,94.9%,89.9%,46.4%,77.1%,97.9%,75.9%,68.7%,56.2%
